Screening data as filed in PubChem BioAssay.
The sample as a whole holds a higher share of hits than the screen did.
ST2 IL33 inh: IL1RL1 inhibition | Q01638 | AID 1259354 | actives 2.3% (n = 78,000) | inhibition, % for hits at 17 µM | AlphaLISA ST2-Fc/biotin-IL-33 interaction, 1 h; in the data active = inhibition above about 30%
Numbers without * were called inactive; i = inactive; ! = a repeat was not active.

SMILES	ST2 IL33 inh
Cc1ccc(NC(=O)c2noc3c2CCC3)cc1	i
COCC1(C(=O)NCc2cccnc2Oc2ccccc2C)CCC1	i
CC(C)(C)n1cnc2cc(NCc3ccccn3)ccc21	i
Cc1cc(C(F)(F)F)c(C#N)c(SCC(=O)c2ccc([N+](=O)[O-])cc2)n1	60%*
N#Cc1c(N=CC2C(=O)c3ccccc3C2=O)sc2c1CCCC2	i
Cc1ccc(N=C2NC(=O)C(Cc3ccccc3)S2)cc1 (stereo not drawn)	i
Cc1ccc(S(=O)(=O)N2CCN(S(C)(=O)=O)C2c2ccccc2)cc1 (stereo not drawn)	i
CC(C)OCCCNC(=O)c1ccc2c(c1)NC(=O)C(N1CCCC1)S2 (stereo not drawn)	i
CCCC(C)NC(=O)c1ccc(N(C)C)cc1 (stereo not drawn)	i
O=C(Nc1nc(-c2cccs2)cs1)c1cc2ccccc2oc1=O	i
CCc1ccc(S(=O)(=O)N=C2C=C(Nc3ccccc3OC)C(=O)c3ccccc32)cc1	95%*
CC(=O)N[C@@H]1C[C@H](CC(C)C)O[C@H](c2c(C)nc3ccc(Cl)cn23)C1	i
CC1(C)CC(NC2CC(C)(C)NC(C)(C)C2)CC(C)(C)N1	i
CC(=O)N1N=C(c2ccc(Cl)cc2)OC1(C)C	i
CCCCC(=O)N1c2ccccc2NC2=C(C(=O)CC(C)(C)C2)C1c1ccc2c(c1)OCO2 (stereo not drawn)	i
COc1cc(-c2c(C)c3ccccc3[nH]c2=O)cc(OC)c1OC	i
CCOC(=O)CSc1nc2c([nH]c3ccccc32)c(=O)n1-c1cccc(OC)c1	i
Cc1ccnc(CC(C)N(C)C(=O)c2occc2C)c1 (stereo not drawn)	i
COc1ccc(-c2c3c(=O)n(C)c(=O)n(C)c3cn2-c2cc(C)cc(C)c2)cc1	i
Cc1ccc(N=Cc2ccc(Br)c([N+](=O)[O-])c2)c(O)c1	i
O=C1NC(c2cc3c(cc2Cl)OCO3)Nc2sc3c(c21)CCCC3 (stereo not drawn)	i
COc1ccc(/C=C2\SC(=O)N(c3ccccc3)C2=O)cc1	i
COc1ccc(C(=O)c2ccccc2)c(OCC(=O)N(C)C)c1	i
CCN(CC)c1ccc(C2C(C#N)=C(N)Oc3n[nH]c(C)c32)cc1 (stereo not drawn)	i
c1ccc(N=c2scc(-c3ccccc3)n2Cc2cccnc2)cc1	41%*
SMILES	ST2 IL33 inh
O=C(Nc1ccc2nn(-c3ccc(Cl)cc3)nc2c1)c1cccc(F)c1	i
O=C(C1CCC1)N1CCc2cc(S(=O)(=O)N3CCn4c3nc3ccccc34)ccc21	i
COc1ccc(-c2c(C#N)c(N)nc(OC)c2C#N)c(OC)c1	i
Cc1cc(C(=O)N2CC(c3ccccn3)C2)sc1-c1ccccc1	i
O=C1CCC(=O)N(O)CCCCCNC(=O)CCC(=O)N(O)CCOCCNC(=O)CCC(=O)N(O)CCCCCN1	i
Cn1c(=O)[nH]c(=O)c2c1nc(N1CCC(Cc3ccccc3)CC1)n2CCSc1ncccn1	i
CCn1c(/C=C/c2ccc(F)cc2)nc2ccccc2c1=O	i
NC(=O)CN1C(=O)CC(c2ccccc2)Sc2ccccc21 (stereo not drawn)	i
O=C1OC(c2cccc([N+](=O)[O-])c2)=N/C1=C\c1ccc(Cl)cc1Cl	i
Cc1ccc(N2NC(=O)/C(=C/c3ccc(-c4cccc([N+](=O)[O-])c4)o3)C2=O)cc1C	61%*
O=c1oc(-c2ccc(Oc3ccccc3)cc2)nc2ccccc12	i
COc1cccc(/C=C2\CS/C(=C\c3cccc(OC)c3OC)C2=O)c1OC	39%*
O=C(Nc1ccc2oc(-c3ccc(F)cc3)nc2c1)c1ccccc1	i
COc1ccc(NC2=CC(=NS(=O)(=O)c3ccc(Cl)cc3)c3ccccc3C2=O)cc1	93%*
Cc1ccccc1-c1nc2cc(N=Cc3cc([N+](=O)[O-])c(O)c([N+](=O)[O-])c3O)ccc2o1	i
Cc1ccc(-n2c(SCc3ccc(F)cc3)nc3c(c2=O)SCC3)cc1	31%*!
Cc1ccc(N2C(=O)S/C(=C\c3ccc(O)cc3)C2=O)cc1	i
COc1ccc(OC)c(C2C=C(Nc3ccccc3)C(=O)N2c2ccccc2)c1 (stereo not drawn)	i
COc1cc(OC)c(OC)cc1CN1CCN(Cc2cc(OC)c(OC)cc2[N+](=O)[O-])CC1	i
CCOc1ccc(C2C(C(=O)OC(C)CC)=C(C)NC3=C2C(=O)C(C(=O)OC)C(C)C3)cc1 (stereo not drawn)	i
CC(C)N(CCCNC(=O)C1CCCN1c1nnc(N2CCCC2=O)s1)Cc1ccccc1 (stereo not drawn)	34%*
COc1ccc(C2=NN(CN3C(=O)C(=O)c4ccccc43)C(c3cccc([N+](=O)[O-])c3)C2)cc1 (stereo not drawn)	39%*
Cc1cc2nc(CNC(=O)[C@H](N)CC(C)C)[nH]c2cc1C	i
COc1ccc(-c2nnc3[nH]c(=O)n(C)c(=O)c3n2)cc1OC	i
Cc1cc(N2CC(C(=O)O)CC2=O)ccc1NC(=O)c1ccco1 (stereo not drawn)	i
O=C(Cn1c(=O)n(Cc2ccccc2)c(=O)c2ccccc21)NCC1CCCO1 (stereo not drawn)	i
Cc1ccc2cc(C3(O)CCN(C(=O)COc4cccnc4)CC3)ccc2n1	i
